Measurements reported in PubChem BioAssay (EPA / NIEHS).
Calls of active or inactive are those of the source. Rule for the calls: active = hit-call score of the fitted dose curve at least 0.9, where 1 is the maximum; inactive = score below 0.9.

The compounds below were run against Heat shock factor protein 1 (Homo sapiens) (UniProt Q00613) (assay: ATG_HSE_CIS: Attagene CIS-FACTORIAL HepG2 Assay for human Heat Shock Transcription Factor 1 (HSE) (AID 2282953)). Details: HepG2 HSE cis-reporter, Attagene RNA transcription; actives raise or lower the signal.
Procedure: ATG_CIS is a cell-based, multiplexed-readout assay that uses HepG2, a human liver cell line, with measurements taken at 24 hours after chemical dosing in a 24-well plate.ATG_HSE_CIS is one of 52 assay component(s) measured or calculated from the ATG_CIS assay. It is designed to make measurements of mRNA induction, a form of inducible reporter, as detected with fluorescence intensity signals by Reverse transcription polymerase chain reaction (RT-PCR) and Capillary electrophoresis technology.Data from the assay component ATG_HSE_CIS was analyzed into 1 assay endpoint. This assay endpoint, ATG_HSE_CIS, was analyzed with bidirectional fitting relative to DMSO as the negative control and baseline of activity. Using a type of inducible reporter, measures of mRNA for gain or loss-of-signal activity can be used to understand the reporter gene at the transcription factor-level as they relate to the gene HSF1. Furthermore, this assay endpoint can be referred to as a primary readout, because this assay has produced multiple assay endpoints where this one serves a reporter gene function. To generalize the intended target to other relatable targets, this assay endpoint is annotated to the dna binding intended target family, where the subfamily is heat shock protein.
Human liver HepG2 cells are transiently transfected with multiple reporter transcription units (MRTUs) in 6-well plates using FuGene 6 reagent (Roche; 3 ml FuGene/1 mg DNA). The MRTU constructs are regulated by a cis-regulating element (promoter). […] A major difference between the CIS and TRANS system is that in CIS activities of endogenous TFs are measured, whereas the TRANS assay evaluates changes in activities of exogenous, chimeric NR-Gal4 proteins. […] At the end of 24 hour incubation, total RNA was isolated using TriZol reagent (Invitrogen). The isolated RNA is then reverse-transcribed using oligo(dT) primer and Mo-MLV reverse transcriptase (Invitrogen) with DNAse I (Ambion) treatment for 30 min. The one-tenth of the produced cDNA was amplified by PCR using Taq DNA polymerase (Invitrogen) and two reporter sequence-specific primers. The PCR products were fluorescently labeled by primer extension with 6-arboxyfluorescein (6-FAM) 5'-labeled reporter sequence-specific primer (2 min at 95 C, 20 s at 68 C and 10 min at 72 C) and these products were digested with 5U of HpaI (New England Biolabs) for 2h at 37 C. The fragments were purified using Qiaquick PCR columns (Qiagen), analyzed on an ABI 3130xL genetic analyzer (Applied Biosystems) with peak positions identified by using a set of X-rhodamine (ROX)-labeled MapMarker1000 molecular weight standards (BioVentures). The raw capillary electrophoresis data was processed using Attagraph software (Attagene).

Sequence of Heat shock factor protein 1 (Homo sapiens) (Q00613 whole entry, looked up): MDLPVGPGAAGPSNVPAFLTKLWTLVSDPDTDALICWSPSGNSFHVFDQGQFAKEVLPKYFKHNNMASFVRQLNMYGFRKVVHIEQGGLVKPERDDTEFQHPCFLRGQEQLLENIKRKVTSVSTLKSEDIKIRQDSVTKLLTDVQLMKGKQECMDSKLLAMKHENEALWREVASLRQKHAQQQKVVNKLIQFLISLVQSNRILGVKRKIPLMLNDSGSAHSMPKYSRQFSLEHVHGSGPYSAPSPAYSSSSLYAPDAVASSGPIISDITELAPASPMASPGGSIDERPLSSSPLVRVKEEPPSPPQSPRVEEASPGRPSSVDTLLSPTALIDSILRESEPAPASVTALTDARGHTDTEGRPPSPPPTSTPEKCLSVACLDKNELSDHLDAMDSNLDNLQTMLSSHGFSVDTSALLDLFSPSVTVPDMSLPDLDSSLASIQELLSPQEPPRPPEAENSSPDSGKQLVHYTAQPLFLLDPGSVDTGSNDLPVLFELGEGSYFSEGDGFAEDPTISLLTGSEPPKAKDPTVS

| Structure (SMILES) | outcome | AC50 |
| --- | --- | --- |
| O=C1C(c2[nH]c3ccc(S(=O)(=O)O)cc3c2O)=Nc2ccc(S(=O)(=O)O)cc21 | inactive | – |
| COC(C(=O)O)c1ccccc1 (stereo not given) | inactive | – |
| O=[N+]([O-])c1cc(C(F)(F)F)ccc1Cl | inactive | – |
| Cc1ccc(C(C)C)cc1O | inactive | – |
| O=[N+]([O-])c1ccc(Nc2ccc(Nc3ccccc3)c(S(=O)(=O)O)c2)c([N+](=O)[O-])c1 | – | 178 µM (active) |
| FC1(F)C(F)(F)C(F)(F)C2(F)C(F)(C1(F)F)C(F)(F)C(F)(F)C1(F)C(F)(F)C(F)(F)C(F)(F)C(F)(F)C12F (stereo not given) | inactive | – |
| O=C(O)c1ccc(C(=O)O)cc1 | inactive | – |
| CO[Si](C)(OC)c1ccccc1 | inactive | – |
| CC(C)(C)c1n[nH]c(=S)n(N)c1=O | inactive | – |
| C=C[C@@H](C)CCC=C(C)C | inactive | – |
| CC(C)(COC(=O)c1ccccc1)COC(=O)c1ccccc1 | inactive | – |
| CCC(C)CCCC(C)(C)O (stereo not given) | inactive | – |
| CN(C)CCCN | inactive | – |
| CC(C)(Oc1ccc(CCNC(=O)c2ccc(Cl)cc2)cc1)C(=O)O | inactive | – |
| O=C(O)c1cccc([N+](=O)[O-])c1 | inactive | – |
| O=Cc1ccc(F)cc1 | inactive | – |
| O=S(=O)(O)NC1CCCCC1 | inactive | – |
| O=C(O)c1cccc(C(F)(F)F)c1 | inactive | – |
| CCN(CC)c1ccc2c(-c3ccccc3C(=O)O)c3ccc(=[N+](CC)CC)cc-3oc2c1 | – | 178 µM (active) |
| CSc1nc(NC2CC2)nc(NC(C)(C)C)n1 | inactive | – |

| Structure (SMILES) | outcome | AC50 |
| --- | --- | --- |
| CCCCCC(=O)OCCc1ccccc1 | inactive | – |
| Nc1cc([N+](=O)[O-])ccc1Cl | inactive | – |
| O=C1c2ccccc2C(=O)N1SC1CCCCC1 | – | 37.9 µM (active) |
| N#Cc1ccc(CC(=NNC(=O)Nc2ccc(OC(F)(F)F)cc2)c2cccc(C(F)(F)F)c2)cc1 | inactive | – |
| NCCOCCO | inactive | – |
| COc1cc(C)cc(O)c1 | inactive | – |
| Clc1ccc2c(c1)C(N1CCNCC1)=Nc1ccccc1O2 | – | 52.1 µM (active) |
| CC(CN1c2ccccc2Sc2ccccc21)N(C)C (stereo not given) | inactive | – |
| OC1OC[C@@H](O)[C@H](O)[C@H]1O (stereo not given in full) | inactive | – |
| CCCCCC(CO)CCC (stereo not given) | inactive | – |
| C=O | inactive | – |
| O=[N+]([O-])c1ccc(C=Cc2ccc([N+](=O)[O-])cc2S(=O)(=O)O)c(S(=O)(=O)O)c1 | inactive | – |
| C=CC(C)(CCC=C(C)C)OC=O (stereo not given) | inactive | – |
| O=Nc1ccc(Nc2ccccc2)cc1 | – | 27.8 µM (active) |
| Nc1ccc(S(N)(=O)=O)cc1 | inactive | – |
| CC[C@]12CCCN3CCc4c(n(c5ccccc45)[C@@](O)(C(=O)OC)C1)[C@@H]32 | – | 159 µM (active) |
| CCCCO | inactive | – |
| Nc1cccc(S(=O)(=O)c2cccc(N)c2)c1 | inactive | – |
| CC(=O)C(C)=O | inactive | – |
| CCC/C=C/C=O | inactive | – |
